According to article PMC10163288:
Not all results are given here. No count for the full screen is at hand.

B1: il10ra_site1_sap_17_mot_HEEHE_1605_000000211_0001_40_56_H_._9e622f7d73aa0ff91040b48e8c7f7504_0001_1_af2_0001_0000600013_0000002_0_0001 (protein)
chain: SSSSSDANHEALELVLEAMHAMLRGDREEAERLLEEALELAREGNNERLAKQIEILLENASSSSS
B2: il10ra_site1_normal_mot_HHH_b1_04065_000000255_0001_41_56_H_._HHH_b1_07236_0001_0000100003_0000001_1 (protein)
chain: SSSSDEEYRREVEELLEEAEQIEDPHERAEVLARALRRAYEGRDPELFRLVDRVAIELYFSSSSS
B3: il10ra_site1_sap_21_mot_HHH_b2_06979_000000158_0001_42_57_H_._HHH_b1_00540_af2_0001_0000100003_0000001_0_0001 (protein)
chain: SSSTLTERIYKLSEKALELLKQGDTEEAEEVVEEAIELAEEAGSRVLAHVLEFLLEAIKRRSSSS
B4: il10ra_site1_normal_mot_HHH_b2_06090_af2_000000001_0001_1_19_H_._HHH_b1_07022_0001_0000500035_0000001_0 (protein)
chain: SSSSSQEVAELIIEAFRLLLRGDEEEVERLLEELKELAEELNDPALRRLVEILEEAIKAASSSSS
B5: il10ra_site1_sap_19_mot_HHH_b2_07521_000000141_0001_20_37_H_._HHH_b1_07537_af2_0001_0000400008_0000001_0_0001 (protein)
chain: SSSSSDEERLEELLEELKELLEEGDRERFLRVALEVLRLAFQSSDEEALQAVWRLVKKWGSSSSS
B6: il10ra_site1_normal_mot_HHH_b1_03094_000000294_0001_1_20_H_._HHH_b1_05478_af2_0001_0000100005_0000001_0 (protein)
chain: SSSSDEENQEALELSLEALRLALRGDPEKAREVLEEAFELAERANNERLLRIIEELLEALHSSSS
B7: il10ra_site1_normal_mot_HHH_b1_06789_af2_000000041_0001_1_20_H_._HHH_b1_02788_0001_0000100006_0000001_0 (protein)
chain: SSSSDLEEEIEEAIEEARENGDELIVQILEILLRQIRRDGSPNARWLVRQVIKALKNLLENSSSS
B8: il10ra_site1_sap_24_mot_HHH_b2_06857_af2_000000179_0001_42_54_H_._HHH_b1_04179_af2_0001_0000200006_0000001_1_0001 (protein)
chain: SSSSSDATRELYRLSKEAAELLAEGNPEEAQRVAEEAFELAEEAGNRVLLHAIEHLLRDISSSSS
B9: il10ra_site1_normal_mot_HHH_b2_07521_000000141_0001_20_37_H_._HHH_b1_01332_0001_0000100002_0000001_0_af2pred_0001 (protein)
chain: SSSSDEEEKRLRLALRLARFLIEQGDEEAARKLLEWIRELAKRANDEEALEEAQRLLEEVGSSSS
B10: il10ra_site1_normal_mot_HHH_b1_01879_000000050_0001_1_18_H_._HHH_b1_04021_0001_0000200009_0000001_0_af2pred_dldesign_0_af2pred (protein)
chain: SSSSSELDALLAALEAAVAAGDEAAVRELSVRVSRLALEANNKEVLKKVFDLMVDFYKKLSSSSS
B11: il10ra_site1_sap_20_mot_HHH_b1_05126_000000053_0001_38_52_H_._HHH_b2_05116_af2_0001_0000900047_0000001_0_0001 (protein)
chain: SSDEREELKEEVEEEVEKAVENKDPELVKEIIAKALMEAARLRDDQLSMAIIRIYARANQLLQSS
B12: il10ra_site1_normal_mot_HHH_b2_08144_af2_000000046_0001_38_52_H_._HHH_b1_00696_0001_0000600035_0000001_0 (protein)
chain: SSSSTEEIQRIMELLRRAAELLNEGNPEEAEKLIEEAEELVKEANDPLLEIQLRFLERDINSSSS
B13: il10ra_site1_sap_23_mot_HHH_b1_01233_000000085_0001_1_18_H_._HHH_b1_01214_0001_0000100002_0000001_0_0001 (protein)
chain: SSSSDEEHIEELARAVERQLEQLSKYDPRLLERLAEAARKALELWDEELAREIEELAKELLSSSS
B14: il10ra_site1_normal_mot_HHH_b2_00984_000000042_0001_1_20_H_._HHH_b2_02613_af2_0001_0000700025_0000001_0 (protein)
chain: SSSSSTEEEIEELIKKAEEAAENGDPRKAFELLAEASRYALELGDAELLQEIWELIKKLNSSSSS
B15: il10ra_site1_sap_23_mot_HHH_b1_03574_000000194_0001_1_18_H_._HHH_b1_05868_0001_0000200012_0000002_0_0001 (protein)
chain: SSSSSDRDELYELIEEALELLARGNPEEAERVLEEARELAEELGNRVFLVVIRFLLKDIKSSSSS
B16: il10ra_site1_normal_mot_HHH_b1_05056_000000217_0001_1_20_H_._HHH_b2_04285_0001_0000100002_0000001_0 (protein)
chain: SSSSDLEEEIERLEEELREARERGDKELALQLLLRLLRLAYETRDEELLRELWEIVRKLFSSSSS
B17: il10ra_site1_normal_mot_HHH_b1_04693_000000238_0001_19_36_H_._HHH_b2_06085_af2_0001_0000700026_0000002_0 (protein)
chain: SSSSSDQELYELIRELIELLLEGDEEEIERLEEEIEKLAKELNNRVLLFVARAARRLQEKSSSSS
B18: il10ra_site1_sap_20_mot_HHH_b1_08622_000000192_0001_23_40_H_._HHH_b2_06485_0001_0000100001_0000003_0_0001_af2pred_0001 (protein)
chain: SSSSSEFEEAIKAARESIEHALRLGDDEKVEQALRLLERLARDANDEEAEKFIEEVEELLSSSSS
B19: il10ra_site1_sap_11_mot_HHH_b1_00456_000000263_0001_1_17_H_._HHH_b2_06141_0001_0000200005_0000001_0_0001_af2pred_0001 (protein)
chain: SSSSDIAERLVELALEAARLAAERGDPEAVRRALEQAEHLAKLNNNPELEEEVKELEEELSSSSS
B20: il10ra_site1_sap_15_mot_HHH_b1_00814_af2_000000078_0001_43_57_H_._HHH_b2_00250_af2_0001_0000100010_0000001_0_0001_af2pred_0001 (protein)
chain: SSSSSRSAEEAIRRLLRAAKQLEDEERLKLAIRDALAAAEFLGNEELVEELRKILEELRSSSSSS
B21: il10ra_site1_sap_28_mot_HHH_b2_01776_000000118_0001_38_52_H_._HHH_b1_02755_0001_0000100001_0000001_0_0001_af2pred_0001 (protein)
chain: SSSSDEELLEHLLRALKQVVELGDEERAKLTIKFIKRLAELHNDEEVEKRLRELEELVEELSSSS
B22: il10ra_site1_normal_mot_HHH_b1_02809_af2_000000277_0001_40_57_H_._HHH_b1_00768_af2_0001_0000200008_0000001_0 (protein)
chain: SSSSSSDANETAARLIRAAYRGDEELFEELREELEELIERYGDPRLRLALQFAEALFRELSSSSS
B23: il10ra_site1_sap_22_mot_HHH_b1_00169_000000276_0001_1_18_H_._HHH_b1_00842_0001_0000200007_0000001_0_0001 (protein)
chain: SSSSDEEREELYEILEEVIKLASEGDEEEFEELVREAEELAKELGNWVVRHVLELLRRDLSSSSS
B24: il10ra_site1_normal_mot_HHH_b2_01397_000000078_0001_23_39_H_._HHH_b2_08075_0001_0000300026_0000002_0_af2pred_0001 (protein)
chain: SSSSDERVKLTLRFAEALAKHGDRRAVELLLRAARQLAERDGDEELEELIEEVEERVRELLSSSS
B25: il10ra_site1_normal_mot_HHH_b1_05357_000000034_0001_23_39_H_._HHH_b1_03625_af2_0001_0000700020_0000001_0 (protein)
chain: SSSSSDEKEVTHILIQAYAAANHGNPEEAEELLKEAKEIAEEINNERLKLSIEKVEEILRSSSSS
B26: il10ra_site1_sap_13_mot_HHH_b2_00943_af2_000000149_0001_1_17_H_._HHH_b1_02941_af2_0001_0000200003_0000001_0_0001 (protein)
chain: SSSSDVSREAYELSRRAAELHSEGNPEEARELLEEAEELLREAGDRVILHNVEYVLELLNSSSSS
B27: il10ra_site1_sap_14_mot_HHH_eva_0266_af2_000000000_0001_3_18_H_._HHH_b1_03321_0001_0000100001_0000001_0_0001 (protein)
chain: SSSSYEELKKLIERITRALREGNREEAQELIERVEELAEERNDWSARFVARVLQEALEANSSSSS
B28: il10ra_site1_normal_mot_HHH_b2_00475_000000107_0001_44_57_H_._HHH_b2_03520_0001_0000600038_0000001_0 (protein)
chain: SSSSDEEEVSHLLFRALELLFRGDKEEAEELVEEAKEIAEESNDPELQRYVEIAEHFVKAHSSSS
B29: il10ra_site1_normal_mot_HHH_b2_08186_000000021_0001_43_56_H_._HHH_b1_00125_0001_0000100002_0000001_0 (protein)
chain: SSSSSSDLEEEIEELLEELKQISDPERFAEVARRVLRLIYELGDEELLQELWEILKRLSSSSSSS
B30: il10ra_site1_normal_mot_HHH_b1_05670_000000169_0001_1_19_H_._HHH_b2_02857_0001_0000400035_0000001_1 (protein)
chain: SSSSDEDYRRAKELIELIVELLREGNPEEAKKVLEELRELAEENNNPVLEWSVRLLEEDINSSSS
B31: il10ra_site1_sap_27_mot_HHH_b1_05870_000000031_0001_1_20_H_._HHH_b2_06019_af2_0001_0000100004_0000001_0_0001 (protein)
chain: SSSSSDIEELLREAEELAEEGDPEEAARLLLEALKLIYERQDKELLQELWEVVRRVAEISSSSSS
B32: il10ra_site1_sap_19_mot_HHH_b2_03220_af2_000000223_0001_23_40_H_._HHH_b1_07213_0001_0000100001_0000001_0_0001 (protein)
chain: SSSSDEEQEELLRLLRKLVELLLRGDKEEAERLARELLELAEELNDEKVVHVVEDLEKTVSSSSS
B33: il10ra_site1_sap_24_mot_HHH_b2_00475_000000107_0001_44_57_H_._HHH_b1_04576_0001_0000500027_0000001_0_0001 (protein)
chain: DLLELAFELQRRQGTPPEDVIRALLYLAHAANDPERVELLEEVLKLLEDGDPERAEELLKEASKR
B34: il10ra_site1_sap_20_mot_HHH_b1_07100_000000193_0001_1_18_H_._HHH_b2_05849_0001_0000400035_0000001_0_0001_af2pred_0001 (protein)
chain: SSSSSERLELTIKFIEFLLEQGDPEAAKRLARAAAQIAKKDGDEELLRRIEELLEEAEELLSSSS
B35: il10ra_site1_normal_mot_1cde5897893f3d1588f92be3b001cdf2_0001_af2_000000130_0001_54_65_H_._HHH_b2_05871_0001_0000300015_0000001_1_af2pred_0001 (protein)
chain: SSSSSDEEVEERVEELLERLHHVDPKEAAQLLHEAARLAAELDNPELLELVFEAAEEVISSSSSS
B36: il10ra_site1_sap_30_mot_HHH_b1_02809_af2_000000277_0001_40_57_H_._HHH_b1_05733_0001_0000200016_0000002_0_0001 (protein)
chain: SSSSSEASRRIYELLRRIVELHHEGNPEEARELIEEAKELAEEAGDRVLLWVIEWLERLVNSSSS
B37: il10ra_site1_sap_21_mot_HHH_b1_04771_000000013_0001_40_56_H_._HHH_b1_05247_0001_0000500023_0000001_0_0001 (protein)
chain: SSSSDQEEELVRAAIRLIEQLIKNGNPEAARMILWAAEKLAKEINNPELLEELEELKELLNSSSS

target: il10ra, Q13651; assay: yeast display titration
Sequence (Q13651 whole entry): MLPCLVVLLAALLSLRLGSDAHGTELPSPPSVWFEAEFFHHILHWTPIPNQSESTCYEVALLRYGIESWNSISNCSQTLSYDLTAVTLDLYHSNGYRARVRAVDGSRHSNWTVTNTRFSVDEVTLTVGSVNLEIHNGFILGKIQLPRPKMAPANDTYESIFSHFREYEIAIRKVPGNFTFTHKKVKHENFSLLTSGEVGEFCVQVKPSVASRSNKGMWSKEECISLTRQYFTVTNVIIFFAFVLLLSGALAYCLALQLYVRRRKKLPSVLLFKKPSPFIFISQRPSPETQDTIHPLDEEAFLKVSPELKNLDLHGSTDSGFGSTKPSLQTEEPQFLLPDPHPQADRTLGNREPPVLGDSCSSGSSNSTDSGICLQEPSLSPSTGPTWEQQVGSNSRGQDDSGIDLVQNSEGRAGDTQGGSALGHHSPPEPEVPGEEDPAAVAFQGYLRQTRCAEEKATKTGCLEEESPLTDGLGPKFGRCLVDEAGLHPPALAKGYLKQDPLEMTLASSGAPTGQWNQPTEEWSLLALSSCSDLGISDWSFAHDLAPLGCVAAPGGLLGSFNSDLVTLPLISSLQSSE

Apparent Kd, inactive:
B1 no binding seen
B2 no binding seen
B3 no binding seen
B4 no binding seen
B5 no binding seen
B6 no binding seen
B7 no binding seen
B8 no binding seen
B9 no binding seen
B10 no binding seen
B11 no binding seen
B12 no binding seen
B13 no binding seen
B14 no binding seen
B15 no binding seen
B16 no binding seen
B17 no binding seen
B18 no binding seen
B19 no binding seen
B20 no binding seen
B21 no binding seen
B22 no binding seen
B23 no binding seen
B24 no binding seen
B25 no binding seen
B26 no binding seen
B27 no binding seen
B28 no binding seen
B29 no binding seen
B30 no binding seen
B31 no binding seen
B32 no binding seen
B33 no binding seen
B34 no binding seen
B35 no binding seen
B36 no binding seen
B37 no binding seen
